A selection: hits, their analogues and other compounds. The true share with any hit is near 4.1%.
ssDAF12 agonist: S. stercoralis DAF-12 nuclear receptor activators, primary screen, cell-based, luminescence, HEK293, GRIP1 co-expression, lit1-tk-luc; HEK293 ssDAF-12/GRIP1 lit1-tk-luc reporter; % of 3 µM dafachronic acid response; activation, % at 6.8 µM; hit rate 1% among 370,000; AID 652126, 2013;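 active = activation above the mean over all tested compounds plus 3 SD, cut at about 0.9% in these data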;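 also: 0% = DMSO-only wells and 100% = 3 µM delta7-dafachronic acid wells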
DAX1 inh-1: DAX1 (NR0B1) inhibitors on StAR promoter, primary screen, cell-based, luminescence, SF-1 (NR5A1), full-length DAX-1; inhibition, % at 6.8 µM; hit rate 1.1% among 370,000; HEK293T StAR-luciferase reporter, SF-1/DAX-1 repression relief; AID 652010, 2013;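 active = inhibition above the mean over all tested compounds plus 3 SD, cut at about 3.6% in these data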;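 also: 0% = DAX-1 cells with DMSO and 100% = cells lacking DAX-1 with DMSO; higher inhibition means more luminescence from relief of DAX-1 repression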
hcDAF12 agonist: H. contortus DAF-12 nuclear receptor activators, primary screen, cell-based, luminescence, HEK293, lit1-tk-luc reporter; hit rate 1.4% among 370,000; AID 652067, 2013; HEK293 hcDAF-12 lit1-tk-luc reporter; 0% DMSO, 100% Δ7-dafachronic acid; activation, % at 6.8 µM;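 active = activation above the mean of all tested compounds plus 3 SD, cut at about 5.5% in these data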;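 also: 100% = response to 3 µM Δ7-dafachronic acid high control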
hgDAF-12 ag: H. glycines DAF-12 receptor agonists, primary screen, cell-based, luminescence, HEK293, GAL4 fusion, UAS-luciferase. HEK293 GAL4-hgDAF12 UAS-luciferase reporter, agonist luminescence; normalized to butyrate control. activation, % at 6.8 µM. hit rate 1.8% among 370,000. AID 687014, 2013;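 active = activation above a cutoff set at the mean of all screened compounds plus 3 SD, cut at about 10% in these data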;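 also: 0% = DMSO wells and 100% = sodium butyrate wells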
DAX1 inh-2: DAX1 (NR0B1) inhibitors, primary screen, cell-based, HEK293, Gal4-DAX1, luciferase luminescence. Nuclear receptor subfamily 0 group B member 1 (Homo sapiens), P51843. HEK293 Gal4-DAX1 luciferase reporter. inhibition, % at 6.75 µM. hit rate 0.99% among 340,000. AID 504766, 2011;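 active = inhibition above the mean over all tested compounds plus 3 SD, cut at about 4.2% in these data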;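 also: 0% = DAX1-transfected cells with DMSO and 100% = empty-vector control cells with DMSO; inhibition shows as a rise in luminescence from relieved DAX1 repression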
Target sequence (P51843 207-470 limits assumed): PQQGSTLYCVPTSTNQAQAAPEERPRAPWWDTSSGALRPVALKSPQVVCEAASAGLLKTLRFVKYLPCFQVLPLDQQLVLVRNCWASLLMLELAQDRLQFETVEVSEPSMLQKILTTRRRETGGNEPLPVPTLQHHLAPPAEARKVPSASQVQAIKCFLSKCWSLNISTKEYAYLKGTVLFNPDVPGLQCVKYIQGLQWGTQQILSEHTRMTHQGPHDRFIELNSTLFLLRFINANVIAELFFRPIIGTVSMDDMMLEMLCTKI
The depositor's hits bear a star; x = not tested or not shown.

SMILES	ssDAF12 agonist	DAX1 inh-1	hcDAF12 agonist	hgDAF-12 ag	DAX1 inh-2
C[C@@H]1CCN(C2CC2)S(=O)(=O)c2c(cccc2N2CC[C@@H](N(C)C)C2)O1	-1	-1	0	1	x
COc1ccc(CNS(=O)(=O)c2ccc3c(c2)C(C)(C)C(=O)N3C)cc1	-1	0	0	-1	0
c1cncc(-c2nc(-c3cccs3)cs2)c1	-1	0	6.2*	8	1
Cc1ccc(NC(=O)c2ccc3nc[nH]c3c2)cc1C	0	3	5.9*	9	2
CCN1C(=O)/C(=C2\SC(N3CCOCC3)=NC2=O)c2ccccc21	0	0	-1	1	0
Cc1cccc(/C=C(\c2nc3ccccc3[nH]2)S(=O)(=O)c2ccccc2)c1	-3	-4	-5	-11	-5
CC(=O)Nc1c(C(=O)O)[nH]c2ccccc12	1	0	6.1*	-1	0
COCCNc1ccc(N2C(=O)C3CCCCC3C2=O)cc1[N+](=O)[O-] (centres undefined)	-1	0	-2	3	4.6*
O=C(Nc1nccs1)c1ccc(Cl)s1	-1	1	0	6	0
Cc1ccccc1-c1nc(-c2cccnc2)no1	1	0	6.1*	10*	2
O=C(Nc1ccc(-n2cnnn2)cc1)c1cn2ccccc2n1	x	x	x	x	0
CC(Sc1nc2ccccc2s1)C(=O)N1CCOCC1 (centres undefined)	1.2*	1	3	3	2
COc1ccccc1C(=O)N1CCCC(c2nc(-c3cccs3)no2)C1 (centres undefined)	-1	0	-1	1	x
O=C1C=C(Nc2ccccc2C(=O)O)c2ccccc2C1=O	0	0	6.3*	1	0
CC(C)C(=O)N1CCN(c2ccc(NC(=O)c3cccs3)cc2)CC1	-1	0	-1	-1	0
O=C(c1cc(COc2cccc3cnccc23)on1)N1CCCC(CCCO)C1 (centres undefined)	-2	-9	-5	-8	-2
O=C(NC(=S)N(CCO)Cc1ccccc1)c1ccc(S(=O)(=O)N2CCCC2)cc1	2.0*	0	0	3	0
COc1ccc(C(=O)C(C)OC(=O)COc2ccccc2)cc1 (centres undefined)	-1	3.8*	0	-3	0
Cc1cc(S(=O)(=O)Nc2c(C(=O)O)[nH]c3ccccc23)ccc1F	1.1*	0	2	1	0
C/C(=N\Nc1nc(C(=O)O)cs1)c1ccccc1	0	0	0	3	x
COC(=O)[C@]12C[C@H](CC(=O)N3CCCCC3)C(=O)N(Cc3ccc4c(c3)OCO4)C1=C[C@H](C(C)C)O[C@@H]2C1CC1	-2	-1	-2	0	x
Nc1ccc(C(=O)NN2C(=O)[C@H](Cl)C2c2ccc(Cl)cc2)cc1 (some centres undefined)	0	-3	5.9*	4	0
OC(c1ccccc1)(c1ccccc1)C1CCN(CCCOc2cccc(C(F)(F)F)c2)CC1	0	0	-1	1	x
COC(=O)N1C[C@H](OCCCOCc2ccccc2)[C@H]2C[C@@H]1c1ccccc1O2	-1	0	-1	0	x
O=C(O)c1ccc(C=NNC(=O)c2ccccc2NS(=O)(=O)c2cccs2)cc1	-1	3.7*	-1	-2	2
SMILES	ssDAF12 agonist	DAX1 inh-1	hcDAF12 agonist	hgDAF-12 ag	DAX1 inh-2
Cc1ccn2c(Nc3ccc4c(c3)OCO4)c(-c3ccccn3)nc2c1	-1	1	6.0*	0	-2
Fc1cccc(CSc2nc3ccncc3[nH]2)c1	-1	4.4*	2	4	1
O=C1CN(c2ccccc2)C(=S)N1C(=O)c1ccccc1	1	2	5.7*	11*	5.8*
CN(C)c1ccc(N=Nc2ccc(S(N)(=O)=O)cc2)cc1	0	2	4	11*	3
N#Cc1cnn2cc(-c3ncc(C(F)(F)F)cc3Cl)cnc12	-2	-1	-1	2	0
O=[N+]([O-])c1ccc(CSc2nc3ccccc3[nH]2)cc1	0	1	5	7	0
CC(=O)Nc1ccc(S(=O)(=O)N2CCC(c3nc4ccc(C)cc4[nH]3)CC2)cc1	-2	0	-1	0	4.4*
O=C(NCC1(N2CCCCC2)CCCCC1)c1ccc(S(=O)(=O)N2CCCC2)cc1	-2	3	0	2	3
COc1cccc(/C=C(\C#N)c2nc3ccc(C)cc3[nH]2)c1OCC(=O)O	-1	0	6.1*	5	1
Cc1cc(NC(=O)CSc2nc3c(sc4ccccc43)c(=O)n2CCCN2CCOCC2)n[nH]1	-1	-1	0	11*	2
COc1cc(C=NN2CCN(C(c3ccccc3)c3ccccc3)CC2)cc(OC)c1OC(C)=O	-2	0	1	-1	x
COCCCN1C(=O)[C@H](CC(=O)NCCc2ccccc2OC)[C@]2(C(=O)OC)CCCCC=C12	-1	0	-2	3	x
CC(=O)OC(C(=O)Nc1nccs1)c1ccccc1 (centres undefined)	-1	1	0	-1	3
Cc1ccc(C(=O)COC(=O)c2ccco2)cc1C	1.0*	-1	0	2	1
N#CCC[C@@H]1CC[C@]2(CCCN(S(=O)(=O)c3ccccc3)C2)O1	-1	1	-2	3	x
O=C(CCc1ccccc1)N[C@H]1[C@H](OC(=O)c2ccco2)CCC[C@]12C(=O)N(Cc1ccccc1)c1ccccc12	-2	-1	-2	-4	x
COc1ccc(Cc2nnc(SCC(=O)Nc3nc(C)cs3)o2)cc1	1.0*	0	-1	0	1
O=C(COC(=O)C12CC3CC(CC(Cl)(C3)C1)C2)Nc1ccccc1	-1	0	0	-3	0
C#CCN1C(=O)[C@]2(OCCC=C[C@H]2C)c2cc(OC)ccc21	0	-1	-3	5	x
O=C(N/N=C/c1ccc(Cl)cc1Cl)c1ccncc1	-1	-1	-2	3	1
O=C(NC1CC1)C1=C[C@H](c2c[nH]c3ccccc23)C[C@H](OCCCCO)O1	0	0	1	0	1
COc1cc(CNc2nc3ccccc3s2)cc(OC)c1OC	-1	-1	0	-3	1
